# Records with an inconclusive call do not appear. Unmarked numbers belong to inactive results. The source made the active and inactive calls. The call rests on the fitted dose curve; in most records, active means well fitted cell-killing curve with a large enough effect; inconclusive means small, poorly fitted or top-dose-only effect, or effect the other way; inactive means no such curve, though single readings can be large or run the other way.
# Experiment: Quantitative High-Throughput drug screen in 47 multiple myeloma cell lines against the NCATS MIPE library collection: RPMI8226_ATCC cell viability assay (AID 1919871)
# Conditions: RPMI8226 myeloma viability, CellTiter-Glo ATP luminescence, 48 h; series mostly up to 45.8 µM; viability (% of control): at the top concentration
# How it was run: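 Myeloma cells (500/well) treated with MIPE 4.0 compounds for 48 h at 37 °C, 5% CO2. Viability read as ATP via CellTiter-Glo luminescence after 5 min at RT; DMSO-only wells = 100%, media-only = 0% viability.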
# Further: nearly all actives have a fitted effect of over 30% in size.
# Potency means the concentration at half of the fitted maximal effect.
SMILES,viability (% of control) [%],Potency
N[C@@H]1CONC1=O,132,–
CCC(C)n1ncn(-c2ccc(N3CCN(c4ccc(OC[C@H]5CO[C@](Cn6cncn6)(c6ccc(Cl)cc6Cl)O5)cc4)CC3)cc2)c1=O (stereo partly specified),–,3.32 µM (active)
CCCCCCCc1ccc(CCc2cccc(O)c2C(=O)O)cc1,–,16.6 µM (active)
CCCc1nc2c(C)cc(-c3nc4ccccc4n3C)cc2n1Cc1ccc(-c2ccccc2C(=O)O)cc1,114,–
CC1(C)SCCN(S(=O)(=O)c2ccc(OCC#CCO)cc2)[C@@H]1C(=O)NO,103,–
CCCC(CCC)C(=O)O,128,–
COc1cc2c(cc1OC)CN(CCc1ccc(NC(=O)c3cccc4c(=O)c5cccc(OC)c5[nH]c34)cc1)CC2,101,–

# Experiment: Quantitative High-Throughput drug screen in 47 multiple myeloma cell lines against the NCATS MIPE library collection: OPM2_DSMZ cell viability assay (AID 1919872)
# Conditions: OPM2 myeloma viability, CellTiter-Glo ATP luminescence, 48 h; series mostly up to 45.8 µM; viability (% of DMSO): at the top concentration
# How it was run: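 qHTS of the MIPE 4.0 collection: 500 myeloma cells/well, 48 h drug exposure at 37C in 5% CO2, then CellTiter-Glo for 5 min at room temperature before luminescence reading.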
SMILES,viability (% of DMSO) [%],Potency
COc1nc(-c2ccc3c(c2)OCO3)n(-c2ccc(NC(=O)CSc3ccccc3)cc2)n1,130,–
Cc1c(CN2CCN(C(=O)C(C)C)CC2)sc2c(N3CCOCC3)nc(-c3cnc(N)nc3)nc12,–,0.118 µM (active)
COc1ccc(CC2=NN3C([C@@H](CCc4ccccc4)[C@@H](C)O)=NC(C)C3C(=O)N2)cc1OC (stereo partly specified),103,–
CC(C)OC(=O)C1=CN(C(=O)c2ccc(F)c(F)c2)CC(C)(C)c2c1[nH]c1ccccc21,106,–
N[C@@H]1CONC1=O,125,–
COc1ccccc1[C@H](c1cccc2ccccc12)[C@@](C)(C#N)C(=O)N1CCC(c2cccc(C(F)(F)F)c2)CC1,–,8.33 µM (active)
CCc1ccc(CCOc2ccc(CC3SC(=O)NC3=O)cc2)nc1 (stereo unspecified),93.4,–
NC(=O)c1cnccn1,103,–
Cn1cc(-c2ccc3nnc(C(F)(F)c4ccc5ncccc5c4)n3n2)cn1,78.4,–
